# AmpC inh detg: inhibitors of E. coli AmpC beta-lactamase with detergent; P00811; AmpC hydrolysis of nitrocefin, absorbance 480 nm, 0.01% Triton; Potency, µM (titrated, usually from 114 µM), usual class: inhibitors; actives 0.041% (n = 370,000); AID 485294; also: nearly all actives have a fitted effect of over 25% in size
# Target sequence (P00811 whole entry, looked up): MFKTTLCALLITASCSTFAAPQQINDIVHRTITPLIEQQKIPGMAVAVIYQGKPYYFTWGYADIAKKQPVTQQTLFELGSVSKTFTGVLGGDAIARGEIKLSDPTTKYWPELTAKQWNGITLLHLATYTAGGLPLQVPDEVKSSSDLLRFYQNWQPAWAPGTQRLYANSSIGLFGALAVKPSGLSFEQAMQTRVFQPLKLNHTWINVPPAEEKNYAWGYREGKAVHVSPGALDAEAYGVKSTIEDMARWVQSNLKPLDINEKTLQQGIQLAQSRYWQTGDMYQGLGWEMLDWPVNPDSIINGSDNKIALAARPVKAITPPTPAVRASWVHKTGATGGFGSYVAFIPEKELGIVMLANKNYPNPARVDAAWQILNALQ
#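 AmpC (5.3 nM in the dispensed reagent) in 20 mM phosphate pH 7.0 with 0.01% (detergent screen) or 0.0001% Triton X-100 was preincubated with compounds for 15 min at room temperature. Nitrocefin was then added from an 800 uM solution, and hydrolysis was followed at 480 nm.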
# Shiga toxin inh: inhibitors of Shiga toxin in Vero cells; AID 2315; actives 9.2% (n = 290,000); inhibition, % at 38.7 µM; Vero cells, Shiga toxin protein synthesis inhibition reporter; in the data active = inhibition mostly above about 28%, no sharp cut-off; inactive = mostly below about 43%
# AmpC no deterg: inhibitors of E. coli AmpC beta-lactamase without detergent | P00811 | AmpC nitrocefin hydrolysis, absorbance 480 nm, 0.0001% Triton | Potency, µM (series often up to 57.1 µM), usual class: inhibitors | actives 0.52% (n = 330,000) | AID 485341; also: nearly all actives have a fitted effect of over 20% in size
#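 20 mM phosphate pH 7.0 + 0.01% (detergent screen) or 0.0001% Triton X-100; 5.3 nM AmpC reagent; cpd preinc 15 min RT; nitrocefin (800 uM stock) to start; A480 q20 s × 4 min; Activity was normalised to no-enzyme and no-compound control wells.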
# NS1 inh: inhibitors of influenza NS1 protein function; Potency, µM (highest dose often 46.1 µM); actives 0.4% (n = 270,000); calls by dose curve; also: actives are rising curves; nearly all actives have a fitted effect of over 50% in size
#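 S. cerevisiae expressing influenza A NS1, grown in glucose, washed, then diluted 1:100 into pH 6.0 -URA galactose medium with 23 nl compound. Growth recovery read as OD600; NS1-free strain serves as control.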
# Cycloheximide cs: counter-screen for Shiga toxin inhibitors: cycloheximide protein synthesis inhibition. actives 12% (n = 300,000). cell reporter, cycloheximide protein synthesis inhibition counterscreen. max response, %; in the data active = max response mostly above about 13%, no sharp cut-off; inactive = mostly below about 14%; also: read at 38.3 µM for the half of the compounds with a filed dose
# Numbers stand for hits; . = inactive; ? = inconclusive; / = not tested or not shown. The sample as a whole holds a higher share of hits than the screen did. Unless noted, calls follow the shape of the dose curve; as a rule, active = well fitted curve in the direction sought with a large enough effect; inconclusive = small, poorly fitted or top-dose-only effect, or another doubt; inactive = no such curve, though single readings can be large; an effect the other way counts as inactive or inconclusive.
SMILES,AmpC inh detg,Shiga toxin inh,AmpC no deterg,NS1 inh,Cycloheximide cs
Cc1ccc(C(C)C)cc1NC(=O)Nc1ccc([N+](=O)[O-])cc1,.,34,.,.,.
O=S(=O)(O)c1nc2ccccc2n1CCOc1ccccc1,.,.,.,.,.
O=C1NC(=S)N/C1=C\C=C\c1ccccc1,.,50.4,.,.,30.3
CC1CCN(C2=NC(=O)/C(=C/c3ccccc3F)S2)CC1,.,68,.,.,38
COc1ccc(CNC(=O)Cn2ccc3cc(S(=O)(=O)N4CCCCC4)ccc32)c(OC)c1,.,/,/,/,/
Cc1c(C(=O)N/N=C/c2ccc(N(C)C)cc2)[nH]c2ccc(Cl)cc12,.,.,.,.,.
O=C(Nc1ccc2c(c1)OCCO2)c1cc(-c2ccccc2)nc2ccccc12,.,.,.,.,.
Cc1cccc(C(=O)O/N=C(/c2ccccc2)c2ccncc2)c1,.,.,.,.,.
CCOC(=O)c1[nH]c(C)c(C(=O)O)c1C,?,.,.,.,.
Cc1cccc(CSc2ccc(-c3ccco3)nn2)c1,.,.,.,.,16.6
Cc1ccc2c(CN3CCC(C(N)=O)CC3)cc(=O)oc2c1C,.,.,.,.,.
CC(C)Cc1nnc(NC(=O)c2cc3c(s2)CCC3)s1,.,55,.,.,17
C=CCn1c(-c2ccc(OC)cc2)nc2ccccc21,.,30.3,.,.,35.5
CCc1ccc(C(=O)N/N=C/c2cccc3ccccc23)nc1,.,.,.,.,19
CN1CCN(C(=S)c2ccc(-c3cccc([N+](=O)[O-])c3)o2)CC1,.,101.5,.,.,51.1
CCN1CCN(C2=C(NS(=O)(=O)c3ccc(C)cc3)C(=O)c3ccccc3C2=O)CC1,.,.,.,.,23
Cn1cnc(S(=O)(=O)N2CCC(C(=O)NCc3ccccc3)CC2)c1,.,/,/,/,/
COc1ccc(N(C)C(=O)c2cc3c(s2)-c2ccccc2S(=O)(=O)C3)cc1,.,.,.,.,.
CC(C)NC1=C(Cl)C(=O)c2ccccc2C1=O,?,.,.,.,21
COc1ccc(Nc2ncnc3c2c(C)c(C)n3CCCN(C)C)cc1,.,70,.,.,47
O=C(NCCc1ccccc1)c1ccncc1,.,95,.,.,32
FC(F)Oc1ccc(C2N=C(c3ccccc3)NO2)cc1 (stereo not drawn),.,79,.,.,45
Cc1[nH]ncc1-c1ccccc1Cl,.,.,.,.,.
COCCn1c(C)cc(O)c(C(c2ccc(F)cc2)N2CCN(c3ccccc3)CC2)c1=O (stereo not drawn),.,/,/,/,/
CCN(CC)CCCNC(=O)c1ccc2c(c1)N(Cc1c(F)cccc1Cl)C(=O)c1ccccc1S2,.,/,/,/,/
SMILES,AmpC inh detg,Shiga toxin inh,AmpC no deterg,NS1 inh,Cycloheximide cs
Cc1cc(S(=O)(=O)NCc2ccccc2)ccc1OCC(=O)NCc1ccncc1,.,80,.,.,49
O=C(CC1C[C@H](C(=O)N2CCOCC2)[C@@]2(CCC3CCCC3)c3[nH]c4ccccc4c3CCN2C1=O)NCCC1=CCCCC1 (stereo partly drawn),/,/,.,/,/
O=C(C1CC(c2ccc(F)cc2)=NO1)N1CCc2ccccc2C1 (stereo not drawn),.,.,.,.,.
CCCN1CCN(CCCNC(=O)c2ccc3nc(N4CCCCC4)sc3c2)CC1,?,.,.,.,13.3
Cc1ccc(Nc2c(-c3ccco3)nc3ccccn23)cc1,.,97,.,?,30
COc1ccc2oc(C(=O)NC3CCCCC3)c(C)c2c1,.,113.8,.,.,47.2
COc1cc(/C=N/Nc2ccc(Cl)c(C(=O)O)c2)ccc1OC(=O)c1ccco1,?,68,.,/,37
O=C(CSc1cccc[n+]1[O-])c1ccccc1Br,.,.,.,/,.
C=CCNC(=O)c1cccc(NS(=O)(=O)c2ccc(Cl)cc2)c1,.,.,.,/,.
O=C(CO)N/N=C/c1cccc(Cl)c1Cl,.,.,.,.,.
COc1ccc(OC)c(-n2nnnc2SCC(=O)Nc2ccccc2N2CCOCC2)c1,.,.,.,.,.
CCc1nnc(NC(=O)c2ccc(N3C(=O)CCC3=O)cc2)s1,.,.,.,?,16

# Compound activity from PubChem BioAssay.
